The record followed here is ChEMBL document CHEMBL3988442, “University of Dundee, Small-Polar-MMV Screening Library” (2021).

For some of these results: Results with a measured potency or affinity are listed apart.

Parameters in all cases: scale not given: direction of the effect not stated beside the values
In assay [1] the target is Protein translocase subunit SecA (Escherichia coli (strain K12)) (UniProt P10408). Nature of the assay: Assay to Identify E. coli SecA ATPase Inhibitors. It is filed as functional. Conditions: 30 µM.
Assay [2] deals with T1, Ubiquitin-activating enzyme e1, putative (Leishmania donovani (strain BPK282A1)) (UniProt E9BSI1).
T1 sequence (whole entry): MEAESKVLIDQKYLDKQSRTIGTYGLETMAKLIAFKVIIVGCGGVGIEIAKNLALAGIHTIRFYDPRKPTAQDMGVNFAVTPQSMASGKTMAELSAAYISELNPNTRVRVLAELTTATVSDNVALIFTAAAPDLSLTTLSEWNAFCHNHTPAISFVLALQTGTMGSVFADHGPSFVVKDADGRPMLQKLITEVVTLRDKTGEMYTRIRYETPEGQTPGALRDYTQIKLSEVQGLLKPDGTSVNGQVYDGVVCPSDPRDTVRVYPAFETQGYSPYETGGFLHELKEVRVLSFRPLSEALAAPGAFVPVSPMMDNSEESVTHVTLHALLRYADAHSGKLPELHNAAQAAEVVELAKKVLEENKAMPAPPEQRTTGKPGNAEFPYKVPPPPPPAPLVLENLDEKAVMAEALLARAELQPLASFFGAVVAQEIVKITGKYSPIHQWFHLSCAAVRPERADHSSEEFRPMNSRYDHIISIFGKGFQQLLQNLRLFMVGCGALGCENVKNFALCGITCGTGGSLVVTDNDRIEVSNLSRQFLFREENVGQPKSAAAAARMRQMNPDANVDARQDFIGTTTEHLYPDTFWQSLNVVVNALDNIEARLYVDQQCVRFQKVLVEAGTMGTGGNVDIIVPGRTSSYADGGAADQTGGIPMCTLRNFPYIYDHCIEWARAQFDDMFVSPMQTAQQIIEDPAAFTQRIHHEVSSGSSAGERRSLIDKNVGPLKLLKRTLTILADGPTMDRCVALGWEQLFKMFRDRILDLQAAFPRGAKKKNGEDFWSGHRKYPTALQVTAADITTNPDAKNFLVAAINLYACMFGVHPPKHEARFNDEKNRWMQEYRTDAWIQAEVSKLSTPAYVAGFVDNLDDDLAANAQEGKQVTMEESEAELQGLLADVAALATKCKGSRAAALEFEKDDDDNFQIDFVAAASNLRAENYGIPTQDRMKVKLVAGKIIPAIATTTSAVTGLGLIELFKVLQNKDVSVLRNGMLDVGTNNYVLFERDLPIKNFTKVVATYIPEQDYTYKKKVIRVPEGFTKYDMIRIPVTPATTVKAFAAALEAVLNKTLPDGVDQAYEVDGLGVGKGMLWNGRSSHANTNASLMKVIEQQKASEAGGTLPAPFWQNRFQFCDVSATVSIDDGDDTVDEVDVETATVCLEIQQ
Nature of the assay: Leishmania donovani Ubiquitin Activating Enzyme (LdE1). The assay is classed as functional. The settings on record: 30 µM.

For assay [3], the target named is AMP-activated protein kinase, AMPK (Homo sapiens) (UniProt P54646+O43741+P54619+Q9UGJ0+Q9Y478+Q13131+Q9UGI9). The assay is described as follows: AMP-dependent Kinase enzyme assay. An in vitro enzyme assay that detects ADP turnover that is directly proportional to AMPK activity. This uses naive AMPK that is activated during the assay with MK-8722. The settings on record: 30 µM. It is filed as functional.

For assay [4], the target named is Sialic acid-binding Ig-like lectin 9 (Homo sapiens) (UniProt Q9Y336). Nature of the assay: Hs-Siglec9 ALPHAscreen SOP 20170721. The settings on record: 10 µM. For orientation: Alpha assays give light when donor and acceptor beads are brought close together.
The subject of another assay is Trypanosoma cruzi. Nature of the assay: Trypanosoma cruzi phosphomannomutase and mannose-1-phosphate guanylyltransferase assay. It is filed as functional. The settings on record: 10 µM.
Assay [5] has as its target T2, Arginase-2, mitochondrial (Homo sapiens) (UniProt P78540).
T2 sequence (whole entry): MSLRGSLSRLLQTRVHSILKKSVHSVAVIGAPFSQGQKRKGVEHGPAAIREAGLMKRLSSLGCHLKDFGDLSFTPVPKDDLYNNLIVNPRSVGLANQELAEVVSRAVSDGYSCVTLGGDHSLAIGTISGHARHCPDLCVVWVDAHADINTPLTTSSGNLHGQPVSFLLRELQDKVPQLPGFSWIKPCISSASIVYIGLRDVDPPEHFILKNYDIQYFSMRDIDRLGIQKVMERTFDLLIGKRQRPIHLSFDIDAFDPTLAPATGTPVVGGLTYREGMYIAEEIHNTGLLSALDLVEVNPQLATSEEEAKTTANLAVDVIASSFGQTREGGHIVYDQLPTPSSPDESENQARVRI
Nature of the assay: in vitro enzyme assay to detect the production of urea directly proportional to the activity of Arginase II. Further: in the data most compounds retested in dose-response had high values. The assay is classed as functional. The settings on record: 33.3 µM.

Assay [6] has as its target T3, Proteasome subunit beta (Trypanosoma cruzi) (UniProt O96673).
T3 sequence (whole entry): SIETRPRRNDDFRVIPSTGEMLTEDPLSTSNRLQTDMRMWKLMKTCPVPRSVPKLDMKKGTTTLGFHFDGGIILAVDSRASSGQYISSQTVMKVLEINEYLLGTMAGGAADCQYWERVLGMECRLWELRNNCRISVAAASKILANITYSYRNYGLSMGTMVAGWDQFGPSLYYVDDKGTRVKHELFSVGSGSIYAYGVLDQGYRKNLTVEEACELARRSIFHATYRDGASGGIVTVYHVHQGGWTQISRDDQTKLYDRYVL
The assay is described as follows: Trypanosoma cruzi proteasome chymotrypsin-like activity (TcProtChymo) assay. Further: in the data most compounds retested in dose-response had high values. The assay is classed as functional. The settings on record: 9.37 µM.

The species named for another assay is Homo sapiens. The assay is described as follows: To identify inhibition of the IFN signalling (Jak-Stat) pathway via expression of an eGFP reporter gene under the control of an IFN-stimulated response element (ISRE) containing MxA promoter. It is filed as functional. The settings on record: 30 µM.
Assay [7] addresses T4, Tyrosyl-tRNA synthetase, putative (Trypanosoma cruzi (strain CL Brener)) (UniProt Q4DSP6).
T4 sequence (whole entry): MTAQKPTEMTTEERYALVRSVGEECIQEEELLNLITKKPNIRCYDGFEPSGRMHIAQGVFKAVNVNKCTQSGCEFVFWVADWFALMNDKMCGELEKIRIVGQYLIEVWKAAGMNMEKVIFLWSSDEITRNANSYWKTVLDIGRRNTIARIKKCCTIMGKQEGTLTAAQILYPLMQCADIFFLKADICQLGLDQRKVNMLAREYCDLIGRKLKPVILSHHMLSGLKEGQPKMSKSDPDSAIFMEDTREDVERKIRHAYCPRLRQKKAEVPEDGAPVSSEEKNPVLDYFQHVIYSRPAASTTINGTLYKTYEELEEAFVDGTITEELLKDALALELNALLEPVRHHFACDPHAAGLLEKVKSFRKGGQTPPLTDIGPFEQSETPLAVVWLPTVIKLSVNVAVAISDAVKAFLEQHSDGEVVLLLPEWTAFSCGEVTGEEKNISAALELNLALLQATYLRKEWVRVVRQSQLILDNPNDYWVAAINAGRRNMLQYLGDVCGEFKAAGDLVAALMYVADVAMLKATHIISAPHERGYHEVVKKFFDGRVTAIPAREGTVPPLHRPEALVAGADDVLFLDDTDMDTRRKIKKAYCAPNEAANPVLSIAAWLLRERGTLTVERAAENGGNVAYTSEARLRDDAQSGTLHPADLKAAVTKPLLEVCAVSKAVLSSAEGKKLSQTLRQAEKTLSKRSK
Nature of the assay: Trypanosoma cruzi tyrosyl tRNA synthetase (TcYRS) _High Tyrosine SOP. Further: in the data most compounds retested in dose-response had high values. The assay is classed as functional. The settings on record: 30 µM.

Assay [8] addresses T4, Tyrosyl-tRNA synthetase, putative (Trypanosoma cruzi (strain CL Brener)). The assay is described as follows: Trypanosoma cruzi tyrosyl tRNA synthetase (TcYRS) SOP. The assay is classed as functional. Conditions: 30 µM.
Assay [9] addresses Chromo domain-containing protein 1 (Saccharomyces cerevisiae (strain ATCC 204508 / S288c) (Baker's yeast)) (UniProt P32657). Nature of the assay: ScCHD-1 Enzyme Inhibition Assay. Further: in the data most compounds retested in dose-response had high values. The settings on record: 30 µM. The assay is classed as functional.

Chain of Protein translocase subunit SecA (Escherichia coli (strain K12)) (P10408 whole entry): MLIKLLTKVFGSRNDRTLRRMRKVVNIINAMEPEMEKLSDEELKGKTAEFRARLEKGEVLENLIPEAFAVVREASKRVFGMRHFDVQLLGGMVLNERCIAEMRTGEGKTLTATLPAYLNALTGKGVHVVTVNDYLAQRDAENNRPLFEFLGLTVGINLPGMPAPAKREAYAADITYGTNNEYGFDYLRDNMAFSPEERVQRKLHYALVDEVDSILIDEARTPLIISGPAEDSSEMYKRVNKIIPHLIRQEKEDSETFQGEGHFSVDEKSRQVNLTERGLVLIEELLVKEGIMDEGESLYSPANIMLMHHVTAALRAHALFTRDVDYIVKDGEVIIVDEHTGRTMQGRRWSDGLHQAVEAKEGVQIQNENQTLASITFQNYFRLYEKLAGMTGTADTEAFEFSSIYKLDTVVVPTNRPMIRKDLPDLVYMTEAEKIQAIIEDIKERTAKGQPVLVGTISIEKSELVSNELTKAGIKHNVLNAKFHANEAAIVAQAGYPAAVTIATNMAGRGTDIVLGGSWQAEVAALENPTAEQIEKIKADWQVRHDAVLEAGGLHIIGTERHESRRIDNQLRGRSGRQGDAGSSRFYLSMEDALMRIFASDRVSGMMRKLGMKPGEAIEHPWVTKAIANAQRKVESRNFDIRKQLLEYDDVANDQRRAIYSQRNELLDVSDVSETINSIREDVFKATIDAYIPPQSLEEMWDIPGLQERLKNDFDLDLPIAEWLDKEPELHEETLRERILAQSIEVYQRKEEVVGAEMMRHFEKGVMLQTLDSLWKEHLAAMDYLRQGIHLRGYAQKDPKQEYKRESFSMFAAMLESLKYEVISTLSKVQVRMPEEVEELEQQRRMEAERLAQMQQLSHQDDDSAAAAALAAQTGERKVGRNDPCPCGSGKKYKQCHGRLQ
Chain of Chromo domain-containing protein 1 (Saccharomyces cerevisiae (strain ATCC 204508 / S288c) (Baker's yeast)) (P32657 whole entry, the tested form may be a part): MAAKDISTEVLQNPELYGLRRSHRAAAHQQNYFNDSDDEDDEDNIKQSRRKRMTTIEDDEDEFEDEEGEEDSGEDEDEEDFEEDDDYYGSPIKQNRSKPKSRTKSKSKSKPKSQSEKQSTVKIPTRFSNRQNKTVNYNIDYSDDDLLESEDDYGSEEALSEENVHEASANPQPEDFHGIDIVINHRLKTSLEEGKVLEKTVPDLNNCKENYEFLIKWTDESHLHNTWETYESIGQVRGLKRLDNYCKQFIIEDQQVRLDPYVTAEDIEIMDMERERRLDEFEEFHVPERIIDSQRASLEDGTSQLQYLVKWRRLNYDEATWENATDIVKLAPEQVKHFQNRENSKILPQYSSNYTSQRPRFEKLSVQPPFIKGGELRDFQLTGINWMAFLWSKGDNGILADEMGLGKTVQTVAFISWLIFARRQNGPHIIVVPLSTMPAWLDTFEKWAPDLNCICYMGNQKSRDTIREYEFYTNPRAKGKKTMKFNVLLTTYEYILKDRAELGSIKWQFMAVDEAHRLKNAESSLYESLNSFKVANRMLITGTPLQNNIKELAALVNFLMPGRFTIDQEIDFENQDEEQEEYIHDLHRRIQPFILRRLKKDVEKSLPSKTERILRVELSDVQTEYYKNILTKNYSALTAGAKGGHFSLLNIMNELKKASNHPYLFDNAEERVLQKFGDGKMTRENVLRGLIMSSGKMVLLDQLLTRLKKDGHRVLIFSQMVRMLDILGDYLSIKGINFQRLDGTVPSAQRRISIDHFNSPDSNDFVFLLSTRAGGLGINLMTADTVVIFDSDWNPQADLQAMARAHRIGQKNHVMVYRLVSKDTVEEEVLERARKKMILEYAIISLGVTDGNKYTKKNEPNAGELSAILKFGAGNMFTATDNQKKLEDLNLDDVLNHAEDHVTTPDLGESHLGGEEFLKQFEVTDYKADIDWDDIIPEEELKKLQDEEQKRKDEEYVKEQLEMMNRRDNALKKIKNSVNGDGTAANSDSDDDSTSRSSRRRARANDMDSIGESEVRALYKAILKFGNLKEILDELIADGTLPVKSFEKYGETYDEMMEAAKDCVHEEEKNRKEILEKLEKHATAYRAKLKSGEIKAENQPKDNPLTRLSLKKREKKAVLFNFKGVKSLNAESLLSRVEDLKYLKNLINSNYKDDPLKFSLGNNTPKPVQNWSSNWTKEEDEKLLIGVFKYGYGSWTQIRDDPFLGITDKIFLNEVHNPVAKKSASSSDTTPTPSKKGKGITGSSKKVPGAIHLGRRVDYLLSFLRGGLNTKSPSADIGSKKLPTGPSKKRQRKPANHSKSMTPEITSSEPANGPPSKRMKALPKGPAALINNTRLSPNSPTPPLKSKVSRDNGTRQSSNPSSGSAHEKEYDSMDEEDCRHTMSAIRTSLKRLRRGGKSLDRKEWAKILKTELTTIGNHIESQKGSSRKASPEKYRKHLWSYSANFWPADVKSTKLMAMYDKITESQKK
Chain of Sialic acid-binding Ig-like lectin 9 (Homo sapiens) (Q9Y336 whole entry): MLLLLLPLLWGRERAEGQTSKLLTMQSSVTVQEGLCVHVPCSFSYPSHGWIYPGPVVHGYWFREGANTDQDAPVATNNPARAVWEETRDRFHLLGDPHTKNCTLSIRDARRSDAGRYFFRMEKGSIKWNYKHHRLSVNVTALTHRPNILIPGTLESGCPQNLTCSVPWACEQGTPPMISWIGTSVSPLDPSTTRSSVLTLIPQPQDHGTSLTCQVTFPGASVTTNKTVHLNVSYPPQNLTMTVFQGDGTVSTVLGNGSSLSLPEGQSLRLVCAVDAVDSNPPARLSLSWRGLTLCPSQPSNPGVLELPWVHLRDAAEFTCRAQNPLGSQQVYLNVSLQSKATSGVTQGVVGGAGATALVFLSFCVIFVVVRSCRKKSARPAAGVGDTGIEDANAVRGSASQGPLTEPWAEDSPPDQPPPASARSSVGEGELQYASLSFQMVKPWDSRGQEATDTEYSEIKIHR

As for `Cn1cc(CNC2CCCN(Cc3noc(C4CC4)n3)C2)cn1` (stereo not drawn), the Percent Effect is -1.45% in assay [1]; 13.2% in assay [2]; 1.88% in assay [3]; -6.33% in [4]; -4.51% with Trypanosoma cruzi; 5.75% in assay [5]. Moreover, the Percent Effect in assay [6] was 18.7%; in the assay listed under Homo sapiens, 28.1%; in [7], 2.45%; in [8], 12.2%; in assay [9] it was -11.8%.
For `CC(O)CN1CCN(C(=O)c2cccc(CC#N)c2)CC1` (stereo not drawn), the Percent Effect was -0.303% in [1]; 23.4% in assay [2]; -4.34% in [3]; -2.88% in assay [4]; 0.749% with Trypanosoma cruzi; 3.92% in [5]. Further, the Percent Effect in [6] was 12.7%; in the assay listed under Homo sapiens it was 27%; in assay [7] it was 6.8%; in assay [8], 2.44%; in [9], -4.3%.
As for `CS(=O)(=O)NCC1CCCN(C(=O)Nc2cccnc2N2CCCC2)C1` (stereo not drawn), the Percent Effect in [1] is -5.11%; in [2] it was 13.2%; in assay [3], -26.3%; in assay [4], -7.09%; in the assay with Trypanosoma cruzi it was -6.33%; in [5], 2.37%. Further, the Percent Effect in assay [6] was 16.4%; in the assay filed under Homo sapiens, -14.6%; in assay [7] it was 2.13%; in [8], 5.2%; in [9], -7%.
As for `COC(=O)c1ccccc1NC(=O)c1nc2ccccc2n(C)c1=O`, the Percent Effect in assay [1] was -1.59%; in [2], 10.4%; in assay [3], 1.48%; in [4], -0.871%; with Trypanosoma cruzi, 5.82%; in assay [5], 1.94%. The Percent Effect in assay [6] is 6.79%; in the assay listed under Homo sapiens, 17%; in [7], 4.23%; in assay [8], 16.7%; in assay [9], -8.57%.
For the molecule `CC(C)c1nnc2n1CCN(C(=O)c1ccc(CN(C)C)cc1)C2`, the Percent Effect in assay [1] was -3.27%; in assay [2], -2.6%; in assay [3], -13.6%; in assay [4] it was -5.41%; with Trypanosoma cruzi, -2.84%; in [5] it was 1.47%. For the same molecule, the Percent Effect in assay [6] was 12.5%; in the assay listed under Homo sapiens, 22.6%; in assay [7] it was 0.952%; in [8], -2.35%; in assay [9] it was -18.4%.
Take `COc1ccc(OCC(=O)NS(=O)(=O)c2cc(F)ccc2F)cc1`: the Percent Effect was -8% in assay [1]; 0% in assay [2]; 5.69% in assay [3]; -4.95% in assay [4]; -3.28% in the assay on Trypanosoma cruzi; -3.33% in assay [5]. For the same molecule, the Percent Effect in assay [6] is 5.34%; in the assay listed under Homo sapiens it was 22.6%; in [7], -3.7%; in assay [8], -4.88%; in [9], -2.11%.
Consider `Cc1cnn(CC(C)NCc2csc(-c3ccco3)n2)c1` (stereo not drawn), for which the Percent Effect in assay [1] is -3.81%; in assay [2], -3.8%; in assay [3], 10.6%; in assay [4], -3.77%; in the assay with Trypanosoma cruzi it was -5.44%; in assay [5], -3.66%. Moreover, the Percent Effect was 10.1% in [6]; 18.9% in the assay listed under Homo sapiens; 11.5% in assay [7]; 2.53% in assay [8]; -23.7% in assay [9].
For the molecule `COCc1nc2n(n1)CCCC2Nc1nc(C2CC2)ns1` (stereo not drawn), the Percent Effect in assay [1] is -2.6%; in assay [2] it was 5.33%; in [3], -1.82%; in assay [4], 23.5%; in the assay on Trypanosoma cruzi it was 2.82%; in assay [5], 16.1%. Besides, the Percent Effect is 13.6% in assay [6]; -2.26% in the assay listed under Homo sapiens; 4.92% in [7]; 13.6% in [8]; -5.92% in assay [9].
